Screening data (PubChem BioAssay)
ADAM10 inh = ADAM10 inhibition, QFRET primary screen; recombinant ADAM10, EDANS/DABCYL FRET peptide cleavage, 3 h; inhibition, % at 7 µM; actives 0.62% (n = 370,000); AID 720582;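 active means inhibition above a per-campaign cutoff equal to the mean of compounds falling between control-based bounds plus 3 SD, cut at about 20% in these data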;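 further: 0% = DMSO wells while the 100% control is not disclosed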
FGF22 binding = FGF22 (human) thermal shift binding; recombinant FGF22 thermal shift, SYPRO orange fluorescence; percent of sucrose octasulfate shift, DMSO zero; activity (Tm shift, normalised), % at 9.99 µM; actives 1.5% (n = 340,000);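 active means mean Tm shift, scaled 0 neutral to 100 positive control, at about 1.3% or above, every replicate too, limit read from the data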
Target sequence (Q9HCT0 whole entry, looked up): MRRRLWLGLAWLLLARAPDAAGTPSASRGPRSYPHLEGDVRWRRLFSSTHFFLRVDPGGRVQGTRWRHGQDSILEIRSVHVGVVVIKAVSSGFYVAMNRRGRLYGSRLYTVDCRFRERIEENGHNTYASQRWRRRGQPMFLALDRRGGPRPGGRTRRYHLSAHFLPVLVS
proKLK7 act = activates the human kallikrein-7 zymogen; actives 0.9% (n = 370,000); AID 652039; activation, % at 7 µM; P49862; purified proKLK7, EDANS-DABCYL substrate fluorescence; 100% is mature enzyme control, 0% vehicle;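 active means activation above the mean of all tested compounds plus 3 SD, computed per campaign excluding outliers beyond control limits, cut at about 13% in these data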
Target sequence (P49862 whole entry, looked up): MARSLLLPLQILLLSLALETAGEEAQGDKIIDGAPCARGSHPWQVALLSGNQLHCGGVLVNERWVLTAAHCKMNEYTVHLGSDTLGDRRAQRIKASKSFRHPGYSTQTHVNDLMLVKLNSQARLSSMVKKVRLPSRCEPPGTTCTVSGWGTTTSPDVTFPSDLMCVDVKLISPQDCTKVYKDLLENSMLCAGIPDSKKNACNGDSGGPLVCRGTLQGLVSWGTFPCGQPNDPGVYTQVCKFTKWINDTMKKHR
rRNA inh HTS = inhibits bacterial ribosomal RNA function over humanized ribosomes | E. coli WT GFP vs humanized-ribosome RFP mutants, fluorescence, 24 h; active compounds read low; DMSO median 0, no signal -100 | GFP signal change (wild-type ribosome), % (no concentration beside the values) | actives 1.6% (n = 350,000) | AID 720706;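 active means significant combined selectivity score with lowered wild-type GFP, culture density cut under 30%, mutant RFP and density less affected; inactive means any of these conditions unmet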
ADAM17 inh = inhibits human ADAM17; actives 0.83% (n = 370,000); recombinant ADAM17, EDANS/DABCYL FRET peptide cleavage; P78536; AID 720648; inhibition, % at 6.95 µM;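 active means inhibition above the mean of compounds lying between control limits plus 3 SD, set per campaign, cut at about 8.5% in these data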;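 further: 0% = DMSO-only wells as the low control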
ADAM10 confirm = confirmation of inhibitors of human ADAM10 | actives 1% (n = 2,100) | inhibition, % at 6.95 µM | AID 743208 | ADAM10 QFRET peptide cleavage, EDANS fluorescence | shares compounds with ADAM10 inh;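 active means inhibition above about 20% chosen separately for each screening run, limit read from the data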;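 further: 0% = DMSO wells and 100% = marimastat wells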
ADAM17 ctr = inhibits human ADAM17 in ADAM10 exosite counter-screen; inhibition, % at 6.95 µM; ADAM17 QFRET peptide cleavage, EDANS fluorescence; actives 0.5% (n = 2,100); shares compounds with ADAM10 inh;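 active means mean triplicate inhibition above the solvent-only control wells' mean plus 3 SD, cut at about 12% in these data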;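 further: 0% = DMSO wells and 100% = marimastat wells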
* = called active by the depositor; x = no result shown. Sampled rows, rich in hits. Any-hit rate of the full collection: about 3.8%.

SMILES	ADAM10 inh	FGF22 binding	proKLK7 act	rRNA inh HTS	ADAM17 inh	ADAM10 confirm	ADAM17 ctr
CCOC(=O)/C=C/C(=O)Nc1ccc(Oc2ccccc2)cc1	21*	0	0	-38	1	2	0
CCC(C(=O)Oc1c(C(C)C)cccc1C(C)C)c1ccccc1 (stereo unspecified)	79*	0	1	-54	5	-1	0
CN(c1ccccc1)S(=O)(=O)c1ccc(NC(=O)c2ccc(F)cc2)cc1	21*	0	0	-28*	7	3	1
CC(=O)OCc1c(C(F)(F)F)nn(C)c1Oc1cccc(C(F)(F)F)c1	-1	x	0	x	0	x	x
CCCC/C(O)=C1\C(=O)CC(C)(C)CC1=Nc1ccccc1OC	11	0	0	-37	2	x	x
COCCOC(=O)N1C(=O)[C@@]2(c3cc(C#CCCO)ccc31)[C@H](c1ccccc1OCCO)N1[C@H](c3ccccc3)[C@H](c3ccccc3)OC(=O)[C@H]1[C@@H]2C(=O)N1CCN(c2ncccn2)CC1	x	0	x	x	x	x	x
CC(=O)c1ccc(-n2c(-c3cc(-c4ccsc4)n[nH]3)n[nH]c2=S)cc1	7	1	0	-12	-1	x	x
Cc1ccc(S(=O)(=O)Nc2ccc3c(c2)C(=O)N([C@H](C)CO)C[C@@H](C)[C@@H](CN(C)C(=O)C2CCCCC2)OCCCC[C@@H](C)O3)cc1	x	x	x	-6	x	x	x
Cc1ccc(NC(=S)NNC(=O)c2ccc(N3CCOCC3)c([N+](=O)[O-])c2)cc1Cl	21*	x	0	x	7	4	0
C[C@]12C(=O)N(c3ccc(Br)cc3)C(=O)N1[C@@H]1c3ccccc3OC[C@@H]1[C@H]2c1ccccc1	23*	0	1	13	8	7	1
Cc1ccc(S(=O)(=O)Nc2ccccc2NS(=O)(=O)c2ccc(C)cc2)cc1	22*	0	1	-27	5	5	1
O=C(C[C@@H]1CC[C@@H](NS(=O)(=O)c2ccc(F)cc2)[C@@H](CO)O1)N1CCC(Cc2ccccc2)CC1	x	0	x	5	x	x	x
COc1ccc(-c2csc(NC(=O)c3c(OC)cccc3OC)n2)cc1	30*	0	-3	4	2	7	1
COc1cc(CN2CCCC(N3CCc4ccccc4C3)C2)c(Cl)cc1O (stereo unspecified)	6	0	1	10	-1	x	x
Cc1noc(C)c1S(=O)(=O)Nc1ccc2c(c1)C(=O)N([C@@H](C)CO)C[C@@H](C)[C@@H](CN(C)C(=O)CCC(F)(F)F)OCCCC[C@H](C)O2	x	-1	x	-2	x	x	x
CCNC(=O)NC(=O)C(C)OC(=O)c1ccc(-n2nc(SC)sc2=S)cc1 (stereo unspecified)	22*	0	0	4	3	1	0
Cc1ccc(S(=O)(=O)Nc2ccc3c(c2)C(=O)N([C@@H](C)CO)C[C@H](C)[C@@H](CN(C)C(=O)C2CCCCC2)OCCCC[C@@H](C)O3)cc1	x	x	x	-3	x	x	x
CNC(=O)C[C@H]1CC[C@@H]2[C@H](COc3ccc(NC(=O)Cc4cccs4)cc3C(=O)N2C)O1	x	0	x	0	x	x	x
CCOC(=O)Nc1ccc2c(c1)C(=NO)c1ccccc1-2	5	0	0	-68	4	x	x
C=CCNC(=O)[C@H]1[C@@H]2C(=O)O[C@@H](c3ccccc3)[C@@H](c3ccccc3)N2[C@@H](c2ccc(OCCO)cc2)[C@]12C(=O)Nc1ccccc12	x	0	x	x	x	x	x
O=C(NNc1ccccc1)C(=O)NNS(=O)(=O)c1ccc(CCCl)cc1	35*	0	0	-2	11*	13	1
Cc1cccc(N2C(=O)C(O)=C(C(=O)c3cccs3)C2c2ccc(F)cc2)n1 (stereo unspecified)	-3	0	0	-1	-2	x	x
Cc1ccc(C2=CC(C)(c3ccc(C)cc3)Nc3nc(C(F)(F)F)nn32)cc1 (stereo unspecified)	12	0	0	2	3	x	x
COC(=O)[C@]12C[C@H](CC(=O)NCc3ccccc3)C(=O)N(Cc3cccc4ccccc34)C1=C[C@H](C(C)C)O[C@@H]2C1CC1	23*	x	0	x	8	10	3
COc1ccc(N(CC(O)Cn2cnc3ccccc32)S(=O)(=O)c2ccc(C)cc2)cc1 (stereo unspecified)	22*	0	0	-12	8	2	0
